Measurements taken from PubChem BioAssay (NCI).
Compounds without any hit were thinned out: in the full panel of roughly 83,000, 20% have a hit.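 Cell lines were cultured in 96-well plates, exposed to a single compound concentration, and assessed for percent growth 48 hours later.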 A number with no mark means an inactive call. The source made the active and inactive calls. Rule for the calls: active = growth percent below 10; inactive = the rest.

What was measured:
Experiment in all cases: NCI-60 one-dose screen, 48 h (100 = growth as untreated, 0 = no growth, -100 = all killed)
Details in all cases: 10 µM unless noted
SR leukemia = test system: SR leukemia
RPMI-8226 leukemia = test system: RPMI-8226 leukemia
OVCAR-8 ovarian = test system: OVCAR-8 ovarian
OVCAR-5 ovarian = test system: OVCAR-5 ovarian
OVCAR-4 ovarian = test system: OVCAR-4 ovarian
SK-OV-3 ovarian = test system: SK-OV-3 ovarian
IGROV1 ovarian = test system: IGROV1 ovarian
OVCAR-3 ovarian = test system: OVCAR-3 ovarian
HS 578T breast = test system: HS 578T breast
NCI/ADR-RES ovarian = test system: NCI/ADR-RES ovarian
T-47D breast = test system: T-47D breast
BT-549 breast = test system: BT-549 breast
MDA-MB-435 melanoma = test system: MDA-MB-435 melanoma
SW-620 colon = test system: SW-620 colon
MCF7 breast = test system: MCF7 breast
HCT-116 colon = test system: HCT-116 colon
HCC-2998 colon = test system: HCC-2998 colon
KM12 colon = test system: KM12 colon

SMILES | growth (SR leukemia) | growth (RPMI-8226 leukemia) | growth (OVCAR-8 ovarian) | growth (OVCAR-5 ovarian) | growth (OVCAR-4 ovarian) | growth (SK-OV-3 ovarian) | growth (IGROV1 ovarian) | growth (OVCAR-3 ovarian) | growth (HS 578T breast) | growth (NCI/ADR-RES ovarian) | growth (T-47D breast) | growth (BT-549 breast) | growth (MDA-MB-435 melanoma) | growth (SW-620 colon) | growth (MCF7 breast) | growth (HCT-116 colon) | growth (HCC-2998 colon) | growth (KM12 colon)
O=CN1N=C(c2ccc(Nc3ccnc4cc(Cl)ccc34)cc2)CC1c1ccc(Cl)cc1 (centres undefined) | -23.3% (active) | 4.55% (active) | 33.1% | 41.9% | 38.1% | 4.28% (active) | 27.3% | -24.1% (active) | 28.1% | 0.514% (active) | 23.1% | 55.3% | -19.6% (active) | 32.9% | 18.4% | 11.7% | -20.4% (active) | 9.13% (active)
COc1cc(/C=N/NC(=O)c2ccc(C(F)(F)F)nc2Nc2ccc(Cl)cc2C)ccc1O | -14.6% (active) | 26.8% | 46.7% | 57.5% | 27.2% | 44.3% | 25.1% | 30.4% | -15.1% (active) | 30.3% | 33.7% | 16% | 39.2% | 26.2% | 27.8% | 11.3% | 42.8% | 24.5%
O=C(Nc1ccccc1)c1cc(-n2cnc([N+](=O)[O-])c2)cc(-n2cnc([N+](=O)[O-])c2)n1 | 84.2% | 86.1% | 92.7% | 109% | 100% | 104% | 126% | 105% | 96.7% | 111% | 107% | 113% | 122% | 99.7% | 116% | 103% | 65.2% | 94.1%
CO[C@H]1/C=C/O[C@@]2(C)Oc3c(C)c(O)c4c(O)c(c(/C=N/N5C(C)CN(Cc6ccc(C#N)cc6)CC5C)c(O)c4c3C2=O)NC(=O)/C(C)=C\C=C\[C@H](C)[C@H](O)[C@@H](C)[C@@H](O)[C@@H](C)[C@H](OC(C)=O)[C@@H]1C (some centres undefined) | 19.3% | -6.25% (active) | 49.7% | 27.1% | 39.7% | 18.5% | 40.6% | -21.1% (active) | 45.6% | 40.1% | 18.1% | -0.569% (active) | 26.1% | 31.5% | 11.9% | 18.5% | 2.4% (active) | 15.8%
C[C@H](C(=O)N[C@@H](Cc1ccc(-c2ccccc2)cc1)C(=O)NC1CC(C)(C)NC(C)(C)C1)c1ccc(-c2ccccc2)c(F)c1 | -27.5% (active) | -43.6% (active) | -49.9% (active) | -48.9% (active) | -27.4% (active) | -17.1% (active) | -36.8% (active) | -92.1% (active) | -31.6% (active) | 60.4% | -37.2% (active) | -19.8% (active) | -90.1% (active) | -78.2% (active) | -50.9% (active) | -85.8% (active) | -83% (active) | -80% (active)
CCOC(=O)C(Br)=P(c1ccccc1)(c1ccccc1)c1ccccc1 | 90.2% | 83.1% | 90.4% | 106% | 106% | 102% | -30.7% (active) | 98% | 119% | 103% | 97.7% | 117% | 98.6% | 105% | 111% | 110% | 109% | 112%
CCCCCCCC[Si](OCC)(OCC)OCC | 79.4% | 99.2% | 98.9% | 104% | 103% | 105% | 94.6% | 106% | 109% | 108% | 96.2% | 99.1% | 109% | 105% | 98.3% | 101% | 105% | 103%
COc1ccc2c(c1)[n+](=O)c(C(=O)/C=C/c1cc(OC)c(OC)c(OC)c1)c(C)n2[O-] | 29.5% | 32.3% | 57.4% | 102% | 72.3% | 82.3% | -27.6% (active) | 102% | 63.4% | 73% | 60.1% | 28.8% | 69.5% | 72.4% | 45.6% | 50.3% | 98.1% | 88.6%
